The whole screen tested about 2,300 compounds, of which about 430 (19%) were called active. Not all results are given here. A number with no mark means an inactive call.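 The calls were made as follows: active = mean activation across triplicates above the hit threshold derived in the original primary screen (cut at about 15% in these data); inactive = the rest.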
These molecules were tested against 5-hydroxytryptamine receptor 2A (Mus musculus) (UniProt P35363) (assay: agonist activity at mouse 5-HT2A receptor – cell-based, luminescence, CHO-K1 PathHunter, triplicate, confirmation (AID 624381)). Conditions: CHO-K1 PathHunter beta-arrestin recruitment, at 7.6 µM, stronger effect = higher value, DMSO 0%, 30 µM serotonin 100%.
5-hydroxytryptamine receptor 2A (Mus musculus), sequence (P35363 whole entry, looked up): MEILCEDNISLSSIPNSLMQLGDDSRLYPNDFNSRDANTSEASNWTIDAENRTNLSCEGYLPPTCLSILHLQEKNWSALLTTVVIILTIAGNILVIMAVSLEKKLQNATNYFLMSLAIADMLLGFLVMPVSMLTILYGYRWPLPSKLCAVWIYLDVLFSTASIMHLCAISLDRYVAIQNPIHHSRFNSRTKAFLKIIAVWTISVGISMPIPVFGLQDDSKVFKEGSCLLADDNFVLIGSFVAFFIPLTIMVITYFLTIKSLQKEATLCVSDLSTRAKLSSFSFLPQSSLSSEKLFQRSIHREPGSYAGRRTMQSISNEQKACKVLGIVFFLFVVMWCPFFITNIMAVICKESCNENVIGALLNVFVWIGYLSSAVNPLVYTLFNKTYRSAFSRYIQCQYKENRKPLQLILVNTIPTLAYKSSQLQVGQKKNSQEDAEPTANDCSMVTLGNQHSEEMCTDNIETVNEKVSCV
Molecule O=C(Cc1ccccc1)n1nc(-c2ccccc2)nc1NCc1ccco1 has an activation of 4.58%.
CC(C)c1cc(C(=O)O)on1 showed an activation of 13.4%.
CSc1ncnc2c1ncn2CCCNCc1cccs1 showed an activation of -4.72%.
COC(=O)Cn1nc(-c2ccccc2)c2cc(Cl)ccc21 showed an activation of -5.87%.
In the case of COc1ccc2c(Cl)c(-c3nnco3)sc2c1, the activation is reported as -2.25%.
CCn1cc(C(=O)OCC(=O)Nc2cccc(C)c2)c(=O)c2ccc(C)nc21 showed an activation of -1.9%.
In the case of COc1ccc(C2c3[nH]c4ccccc4c3C[C@H]3C(=O)N(CC(C)C)CC(=O)N23)c(OC)c1 (stereo partly drawn), the activation is reported as 0.84%.
Work on CCn1c(SCC(=O)N2CCCC2=O)nc2ccccc21 yielded an activation of -2.49%.
C=CCn1c(=NC(=O)c2cccs2)sc2cc(NC(C)=O)ccc21 gave an activation of -1%.
COc1ccccc1CN1CCN(Cc2cc(OC)c(OC)cc2OC)CC1 showed an activation of 8.39%.
COc1cccc(NC(=O)CSc2nnc(-c3cccnc3)o2)c1 showed an activation of -0.15%.
Molecule COc1ccc2[nH]cc(CCN3C(=O)c4ccc(C(=O)O)cc4C3=O)c2c1 has an activation of -1.14%.
With CC1(Cc2cccc(C#N)c2)C(=O)Nc2ccc(-c3cccc(C(F)(F)F)c3)cc21 (stereo not drawn) the activation was -0.38%.
O=C(c1ccco1)N1CCN(CCOc2ccccc2)CC1 was tested, and the activation was 34.5% (active).
CCOc1ccc(/C(O)=C2\C(=O)C(=O)N(c3ccc(OC)cc3)C2c2ccccc2[N+](=O)[O-])cc1 (stereo not drawn) gave an activation of 1.71%.
Cc1ccc(NC(=O)CCOc2ccccc2)cc1S(=O)(=O)Nc1ccccc1Cl gave an activation of 3.02%.
Molecule Cc1cc([N+](=O)[O-])ccc1NC1CCCC1 has an activation of 13.5%.
For N#CCSc1nn(-c2ccc(F)cc2)c(=S)s1, the activation was -4.94%.
COC(=O)[C@@]1(Cc2ccc(F)cc2)[C@H]2c3cc(C(=O)N(C)C)n(CCc4c[nH]c5ccc(OC)cc45)c3C[C@H]2CN1C(=O)c1ccccc1 gave an activation of 10.9%.
For OCC1(Cc2ccccc2)CCN(Cc2cc3ccccc3o2)CC1, the activation was 81.8% (active).
O=C(COC(=O)c1cc(S(=O)(=O)N2CCOCC2)ccc1F)NC1CC1 showed an activation of -1.03%.
In the case of CCOC(=O)c1cc(-c2ccccc2C)n(Cc2cc(C)no2)n1, the activation is reported as 2.4%.
CCOC(=O)/C=c1\s/c(=C\c2ccccc2OC)c(=O)n1CC(=O)N1CCOCC1 gave an activation of -3.42%.
In the case of Cc1ccc(S(=O)(=O)N2CCN(c3ncnc4ccccc34)CC2)cc1, the activation is reported as 9.56%.
C[C@@H]1ON(C)[C@H]2C[C@H]3c4cc(N5CCN(C)CC5)ccc4CCN3C(=O)[C@@H]12 gave an activation of 4.65%.
With COc1ccc(CNC(=O)c2ccc(NS(=O)(=O)c3ccc4[nH]c(=O)[nH]c4c3)cc2)cc1OC the activation was -3.98%.
Molecule CS(=O)(=O)c1ccc2nc(NC(=O)C3CCCCC3)sc2c1 has an activation of -0.86%.
COc1ccc(NS(=O)(=O)c2cc(C(=O)Nc3ccccc3C(=O)O)ccc2C)cc1 was tested, and the activation was 5.94%.
Cc1ccc2nc(-c3ccncc3)cc(C(=O)Nc3ccncc3)c2c1 was tested, and the activation was 12.6%.
For O=C(CNCc1cccs1)Nc1cc(S(=O)(=O)N2CCCC2)ccc1Cl, the activation was 50.6% (active).
Molecule COC(=O)CC(=O)N1CCN(c2ccc(Cl)c(Cl)c2)CC1 has an activation of 13.8%.
CN(C)[C@@H]1C(=O)C(C(N)=O)=C(O)[C@@]2(O)C(=O)C3=C(O)c4c(O)ccc(Cl)c4[C@@H](O)[C@H]3C[C@@H]12 was tested, and the activation was 40.1% (active).
For COCCN(Cc1cc2cc3c(cc2nc1Cl)OCO3)C(=O)c1cccc(C)c1, the activation was 3.25%.
With Nc1c(N(Cc2ccco2)C(=O)c2cccc(F)c2)c(=O)[nH]c(=O)n1Cc1ccccc1 the activation was -0.68%.
Molecule Cc1cc(C)n(S(=O)(=O)c2cccc([N+](=O)[O-])c2)n1 has an activation of -4.03%.
Work on CCCCC(CC)CNC(=O)CCCCn1c(=O)[nH]c2ccsc2c1=O (stereo not drawn) yielded an activation of -3.5%.
In the case of CCCCNc1c(-c2cccc(Sc3ccc(OC)cc3)c2)nc2ccccn12, the activation is reported as 5.41%.
Cc1cccc(CN2CCN(C3CN(Cc4cn(Cc5cc(C)cc(C)c5)nn4)S(=O)(=O)C3)CC2)c1 (stereo not drawn) was tested, and the activation was 8.35%.
